Data on 40 compounds can be found in PubChem BioAssay (EPA / NIEHS).

Activity calls are given as the source filed them. How the source made its calls: active means hit-call score of the fitted dose curve at least 0.9, where 1 is the maximum; inactive means score below 0.9.

Read-out in the experiment: Ezrin (EZR), EZR (gene 7430)
The experiment in a line: LTEA_HepaRG_EZR: Life Technologies and Expression Analysis (LTEA) Assay for Ezrin (EZR) using HepaRG (AID 2283491). The conditions noted are these: mRNA level, 48 h; actives raise or lower the signal. The method, then: It is a marker of Cellular remodeling.Data from the assay component LTEA_HepaRG_EZR was analyzed into 1 endpoint. This assay endpoint, LTEA_HepaRG_EZR, was analyzed with bidirectional fitting relative to DMSO as the negative control and baseline of activity. Using a type of inducible reporter, measures of mRNA induction for gain or loss-of-signal activity can be used to understand regulation of transcription factor activity. To generalize the intended target to other relatable targets, this assay endpoint is annotated to the membrane protein intended target family, where the subfamily is Cellular remodeling.
A total of 1060 chemcials from the ToxCast library were tested in eight-point concentration-response experiments. Cell culture and cytotoxicity assays were conducted at Thermo Fisher Scientific's Custom Services facility (Madison, WI). A single lot of human HepaRG cells (Thermo Fisher Scientific, Frederick, MD) was used for the cell culture experiments. 96-well format collagen type I coated plates of human HepaRG cells were prepared using established methods. Briefly, cryopreserved HepaRG cells were thawed, plated at a density of approximately 100,000 cells/well in HepaRG Thaw, Plate, and General Purpose media (HPRG770, Thermo Fisher Scientific), and incubated for 48 hours. 0.5% DMSO was selected as vehicle control to balance the requisite need of DMSO in HepaRG cultures to maintain differentiation (for example, baseline metabolism, proportions of hepatocytes vs. cholangiocytes), while enabling further hepatic receptor pathway activation (for example, PXR and CAR) in response to chemical exposure. 48 hours after plating, the culture medium was replaced with HepaRG Serum-Free Incudtion Media. Cells were exposed to each test chemical in duplicate and maintained in CO2 incubators for another 48 hours. Chemical plates were thawed to room temperature and 200x concentrations of treatment groups were prepared. 8-point conentration-reponse curves were made with the highest exposure at 100 uM, followed by half-log dilutions, all in 0.5% DMSO. Each test plate contained variouse controls, induction positive controls (1mM phenobarbital), cytotoxicity positive controls ([…] aflatoxin B1), vehicle controls (0.5% DMSO), and total lysis controls (0.5% DMSO). Cell morphology images were taken using an Essen IncuCyte FLR automated microscope, with six 96-well plates imaged in about 24 minutes. Images were captured and exported and JPEG files. Spent culture media was transfered to black-well plates for the LDH assay, and remaining media was sorted at -80 C for later use. Cells were treated with RLT buffer and frozen until shipped for gene expression analysis. Total RNA was isolated from the cell suspension in 75 uL of Buffer RLT (Qiagen, Germantown, MD 20874) by Quintiles/Expression Analysis (Durham, NC) using a custom isolation procedure. Total RNA from each plate well was transferred to a preamplification plate. Fluidigm's 96.96 Dynamic ArrayTM (Fluidigm, Amsterdam, the Netherlands) technology was used for gene expression analyses by quantitative reverse transcription polymerase chain reaction (qRT-PCR, performed by Quintiles/Expression Analysis, Durham, NC)89. Standard TaqManTM Assays (Applied Biosystems/ThermoFisher Scientific, Foster City, CA) were used to assess the expression of 93 genes selected based on their selectivity and sensitivity to important hepatic receptors known to be modulated by environmental chemicals; importance in human hepatocyte functionality; and hepatotoxicity. Three "housekeeping" endogenous control genes were also included and used for normalization: actin beta (ACTB), Glyceraldehyde 3 phosphate dehydrogenase (GAPDH) and RNA Polymerase II Subunit A (POLR2A). qRT-PCR was conducted according to the manufacturer's protocol.
On to `CN(C)c1ccc(C(=O)c2ccc(N(C)C)cc2)cc1`, for which the result was inactive.
As for `C[C@]12C=CC3=C4CCC(=O)C=C4CC[C@H]3[C@@H]1CC[C@@H]2O`, the result was inactive.
Turning to `Clc1ccc(Cl)c(Cl)c1`, the outcome was inactive.
The same measure, in the same setting: for `O=C(Oc1ccc(Br)cc1)N1CCN2CCC1CC2` the value was “inactive”; for `c1ccc2c(c1)-c1cccc3cccc-2c13`, “inactive”.
Same read-out and setting: for `O=P(OCCCl)(OCCCl)OCCCl` the value was “inactive”.
Take `Cc1ccc(N)c(N)c1`: the outcome was inactive.
Take `CCN(CC)CCO`: the call was inactive.
Consider `COc1cc(C=O)cc2c1[C@H](COC(N)=O)[C@]1(OC(C)=O)ON2C[C@H]2[C@@H]1N2C(C)=O`, for which the compound was called inactive.
Still for that read-out and setting: the same measure for `Nc1cc(Cl)cc(C(=O)O)c1Cl`: “inactive”.
Same read-out and setting: the same measure for `OCCCBr`: “inactive”; for `CCCCCCCCn1sccc1=O`: “inactive”.
Take `Nc1ccc(Cl)cc1N`: the outcome was inactive.
Take `c1ccc(C2CO2)cc1` (stereo not given): the call was inactive.
`C[N+](C)(C)CC1CO1` (stereo not given): the outcome was inactive.
Regarding `CCCCCCCCOC(=O)c1ccc(C(=O)OCCCCCCCC)c(C(=O)OCCCCCCCC)c1`, the compound was classed as inactive.
For `c1ccc(NNc2ccccc2)cc1`, the call was inactive.
The same measure, in the same setting: the same measure for `CCCSC(=O)N(CCC)CCC`: “inactive”; for `Cc1ccc(N)cc1`: “inactive”; for `CCCCCOC(=O)c1ccccc1C(=O)OCCCCC`: “inactive”.
Same read-out and setting: for `ClC1=C(Cl)C2(Cl)C3C(Cl)C=CC3C1(Cl)C2(Cl)Cl` (stereo not given) the value was “inactive”; for `O=C1CCCO1`, “inactive”.
As for `Cn1cc(-c2ccccc2)c(=O)c(-c2cccc(C(F)(F)F)c2)c1`, the call was inactive.
On to `Cc1cc(N=Nc2ccccc2C)ccc1N`, for which the outcome was inactive.
With `C=CCc1ccc2c(c1)OCO2`, the outcome was inactive.
As for `OCCCl`, the compound was called inactive.
In the case of `O=[N+]([O-])c1ccc(Oc2ccc(Cl)cc2Cl)cc1`, the compound was classed as inactive.
The same measure, in the same setting: for `c1ccc2c(c1)oc1ccccc12` the value was “inactive”; for `Oc1ccc2ccc3cccc4ccc1c2c34`, “inactive”; for `Clc1ccccc1Cl`, “inactive”.
As for `CN(C)[C@@H]1C(=O)C(C(N)=O)=C(O)[C@@]2(O)C(=O)C3=C(O)c4c(O)cccc4[C@@](C)(O)[C@H]3C[C@@H]12`, the result was inactive.
Still for that read-out and setting: for `CNC(=O)Oc1cccc2c1OC(C)(C)C2` the value was “inactive”; for `Nc1ccc(Cc2ccc(N)cc2)cc1`, “inactive”; for `C1=Cc2cccc3cccc1c23`, “inactive”.
In the case of `CC(C)(C)OOC(=O)c1ccccc1`, the result was inactive.
In the case of `[Cl-].[Cl-].[Hg+2]`, the call was inactive.
For the compound `CC(C)(O)c1cnn2c(-c3ccc(F)c(-c4c(F)cccc4C#N)c3)cnc2n1`, the compound was called inactive.
In the case of `Cc1cccc(N)c1N`, the call was inactive.
As for `O=C(N[C@H](c1ccccc1)[C@@H]1CN2CCC1CC2)c1c(Cl)ccc(C(F)(F)F)c1Cl`, the AC50 is 2420 nM (active).
Regarding `CCOc1cccc(C2(N3CCN(c4ccccc4)CC3)CCC(C)CC2)c1` (stereo not given), the compound was classed as inactive.
